From PubChem
A selection: hits, their analogues and other compounds. The true share with any hit is near 21%.
Gal4-VP16 FLuc: counter-screen for ROR gamma inhibitors: Gal4-VP16 reporter; Drosophila S2 Gal4-VP16 UAS-luciferase, luminescence, 20 h; Potency, µM (doses to about 53.6 µM), actives largely listed as inhibitors; 3.5% of 310,000 active;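 also: Gal4-VP16 expression switched on by copper sulfate through the metallothionein promoter; nearly all actives have a fitted effect of over 50% in size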
IL-1B inflam inh: inflammasome signaling inhibition, IL-1 beta readout | THP-1 LPS/ATP IL-1B secretion, AlphaLISA, 16 h; active compounds read low | activity change, % at 57.5 µM | 4.7% of 360,000 active; in the data active = activity change below about -50%; inconclusive = mostly about -30% to -49%
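THP-1 cells pretreated 1 hr with compounds (up to 57.5 uM final), then stimulated with LPS (250 ng/mL final) plus ATP (1.25 mM final); secreted IL-1B measured by AlphaLISA after 16 hr, decreased signal indicating inhibition.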
RORgamma inh: ROR gamma (mouse) transcription inhibition. AID 2551. 5.4% of 310,000 active. P51450. Potency, µM (doses to about 53.6 µM), most hits filed as inhibitors. Drosophila S2 Gal4-RORgamma UAS-luciferase reporter, 20 h; also: nearly all actives have a fitted effect of over 60% in size
Target sequence (P51450 whole entry, looked up, the tested form may be a part): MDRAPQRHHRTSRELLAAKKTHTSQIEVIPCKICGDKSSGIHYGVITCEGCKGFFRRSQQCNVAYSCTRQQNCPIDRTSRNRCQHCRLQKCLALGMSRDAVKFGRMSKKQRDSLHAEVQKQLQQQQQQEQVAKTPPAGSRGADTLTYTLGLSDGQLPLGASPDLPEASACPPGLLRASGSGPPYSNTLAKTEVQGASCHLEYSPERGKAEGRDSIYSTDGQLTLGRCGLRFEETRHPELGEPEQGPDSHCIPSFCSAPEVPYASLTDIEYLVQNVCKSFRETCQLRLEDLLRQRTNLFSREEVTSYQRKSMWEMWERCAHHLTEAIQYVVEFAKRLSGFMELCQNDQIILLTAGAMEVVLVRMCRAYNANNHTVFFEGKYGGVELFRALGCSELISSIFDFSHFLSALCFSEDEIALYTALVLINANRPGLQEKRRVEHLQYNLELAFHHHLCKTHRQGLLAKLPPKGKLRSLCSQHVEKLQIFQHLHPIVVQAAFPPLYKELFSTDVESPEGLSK
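ROR gamma transcriptional activity was tracked as Gal4-UAS luciferase output in stably transfected Drosophila Schneider cells, with compound added 1 hr before 700 uM copper sulfate induction and a 20 hr ambient-temperature incubation.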
TDP1 cell noCPT: qHTS for Inhibitors of human tyrosyl-DNA phosphodiesterase 1 (TDP1): qHTS in cells in absence of CPT; DT40 Tdp1-/- hTDP1 cells, no CPT, ATP luminescence, 48 h; Potency, µM (highest dose often 46.2 µM), usual class: inhibitors; 15% of 420,000 active; also: nearly all actives have a fitted effect of over 55% in size
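Camptothecin absent (DMSO only). Human TDP1-complemented DT40 knockout cells, 400 cells/well, 37 °C for minimum 48 hr; ATP measured via CellTiter-Glo, 30 min dark incubation, luminescence.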
DT40 TDP1 CPT: growth inhibition of DT40 Tdp1-/-;hTDP1 cells with camptothecin (screen for TDP1 inhibitors); chicken DT40 Tdp1-/-;hTDP1 cells + 20 nM CPT, ATP luminescence, 48 h; Potency, µM (highest dose often 46.2 µM), usual class: inhibitors; 12% of 420,000 active; also: nearly all actives have a fitted effect of over 55% in size
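Chicken DT40 Tdp1-/- cells complemented with human TDP1, 400 cells/well, exposed to compounds plus 20 nM camptothecin for at least 48 h at 37 C; viability read as ATP content by CellTiter-Glo luminescence.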
ELG1 repair inh: ELG1-dependent DNA repair inhibition | AID 504467 | 2.3% of 330,000 active | HEK293T ELG1-luciferase reporter, luminescence, 16 h; DNA damage induced by 5-fluorouridine | Potency, µM (highest dose often 46.1 µM), actives largely listed as inhibitors; also: nearly all actives have a fitted effect of over 55% in size
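Luminescence from the luciferase reporter, measured 30 min after ONE-Glo reagent at room temperature, was the read-out. Beforehand, 2,000 cells per well were exposed for 16 hr at 37 °C to 5-fluorouridine together with compound or vehicle.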
A number is an active result; – = inactive; ? = inconclusive; · = no result shown; [ ] = remark or other dose. Unless noted, calls follow the shape of the dose curve; as a rule, active = well fitted curve in the direction sought with a large enough effect; inconclusive = small, poorly fitted or top-dose-only effect, or another doubt; inactive = no such curve, though single readings can be large; an effect the other way counts as inactive or inconclusive.

SMILES | Gal4-VP16 FLuc | IL-1B inflam inh | RORgamma inh | TDP1 cell noCPT | DT40 TDP1 CPT | ELG1 repair inh
Cc1c(Cl)cccc1NC(=O)c1oc2ccc(S(=O)(=O)N3CCC4(CC3)OCCO4)cc2c1C | · | · | · | 4.1µM | 4.1µM | ·
CCCCC/C(=N/O)c1c(C)[nH]c2ccccc12 | – | -62.4 | – | ? | – | –
CCCCn1c(CN2CCN(c3ccc(F)cc3)CC2)nc2c1c(=O)n(C)c(=O)n2C | – | – | ? | 1.64µM | 1.64µM | –
S=C1NCCN1 | – | – | – | – | – | –
CC(C)C[C@H](NC(=O)[C@H](Cc1ccccc1)NC(=O)CNC(=O)[C@H](C)NC(=O)[C@@H](N)Cc1ccc(O)cc1)C(=O)O | · | · | · | –[4.12 µM] | –[4.12 µM] | ·
Cc1ccc2oc(=O)n(CCC(=O)Nc3ccc(N4CCOCC4)cc3)c2c1 | – | – | – | ? | – | –
Cc1nc2c(c(N3CCOCC3)n1)OCC(=O)N2 | – | – | – | – | – | ?
CCOC(=O)[C@]12Cc3ccccc3[C@H]1N(CCC(=O)OC)C(=O)c1ccccc12 | · | · | · | 16.4µM | 18.4µM | ·
c1csc(CN2CC[C@@]3(CCCNC3)C2)n1 | – | · | – | – | – | ·
CC(C)Oc1ccc(CCN)cc1Cl | – | – | – | 5.8µM | 5.17µM | –
Cc1ccc(C(=O)OCC(=O)NC2CCCCC2)o1 | – | – | – | – | – | ?
COC(=O)C1=C(c2ccccc2OCc2ccccc2)C[C@@H]2CC[C@H]1N2C(=O)NCc1ccc(N(C)C)cc1 | · | ? | · | ? | ? | 16.4µM
CC(=O)Nc1ccc(S(=O)(=O)N(C)CCOCc2ccccc2)cc1 | – | – | – | 18.4µM | 23.1µM | ?
CCCNC(=O)N1[C@H]2CC[C@@H]1C(C(=O)OC)=C(c1cccc(Cl)c1)C2 | · | – | · | ? | ? | –
CCOC(=O)c1ccc(NC(=O)Nc2cc3c(cc2N2CCCCC2)n(CC)c(=O)n3CC)cc1 | · | · | · | 10.3µM | 11.6µM | ·
COc1ccc(N(CC(=O)Nc2cc(OC)ccc2OC)S(C)(=O)=O)cc1 | – | – | ? | – | – | –
O=C(c1ccc(Cl)cc1)C1CCCN(Cc2cccc3ncccc23)C1 (stereo unspecified) | – | – | – | 15µM | 18µM | –
O=C(NC(c1cccnc1)C(F)(F)F)c1cnn(-c2nccc(-c3cccs3)n2)c1C1CC1 (stereo unspecified) | · | · | · | 20.6µM | ? | ·
O=C1NC(=O)N(Cc2ccco2)C(=O)/C1=C/c1ccc(-c2cccc([N+](=O)[O-])c2)o1 | ? | ? | – | ? | 18.4µM | ?
COc1ccc(CCNC(=O)c2c(N)n(CCN3CCOCC3)c3nc4ccccc4nc23)cc1OC | – | ? | – | 13µM | 14.6µM | 16.4µM
CC=C(CC)C1(CC)C(=O)NC(=S)NC1=O | · | – | · | – | – | ·
Cc1ccc(NC(=O)c2cc(-c3ccccc3)n(CCCN3CCOCC3)c2C)cc1 | – | ? | – | ? | – | ?
Cc1ccccc1NC(=S)NC(NC(=O)CF)C(Cl)(Cl)Cl (stereo unspecified) | – | – | ? | – | – | –
C[N+]1(C)CCc2cc3c(cc2C1C1OC(=O)c2c1ccc1c2OCO1)OCO3 (stereo unspecified) | – | · | – | · | · | ·
Cc1ccccc1CN1C(=O)C(C)N=C(c2ccccc2)c2ccccc21 (stereo unspecified) | · | · | · | 18.4µM | ? | ·
SMILES | Gal4-VP16 FLuc | IL-1B inflam inh | RORgamma inh | TDP1 cell noCPT | DT40 TDP1 CPT | ELG1 repair inh
O=C(Nc1ncc(Cc2ccccc2)s1)C1=NCCN1 | ? | – | 2µM | ? | – | –
Cc1cccc(C)c1-n1nnnc1C(CCc1ccccc1)N1CCC(n2c(=O)[nH]c3ccccc32)CC1 (stereo unspecified) | · | – | · | 5.8µM | 5.8µM | ·
O=C(NCc1ccccc1)C(=O)NCC1OCCN1S(=O)(=O)c1ccc([N+](=O)[O-])cc1 (stereo unspecified) | – | – | – | ? | ? | ?
COc1ccc(C(=O)NCCn2cc(SC(C)c3ccccc3)c3ccccc32)cc1OC (stereo unspecified) | · | · | · | 12µM | 16µM | ·
Cc1ccc(NC(=O)C2CCN(C(=O)c3cnn(-c4ccccc4)c3-n3cccc3)CC2)cc1Cl | · | · | · | 13µM | ? | ·
COC(=O)C1=C(c2cccc(OCc3ccccc3)c2)C[C@@H]2CC[C@H]1N2C(=O)NCc1ccccc1C(F)(F)F | · | – | · | 23.1µM | 20.6µM | –
Cc1ccc2c(c1)C1CN(C)CCC1N2 (stereo unspecified) | · | · | · | ? | – | ·
Cc1ccc(/C=C2\C(=O)NC(=S)N(c3ccc(F)cc3)C2=O)s1 | – | -107.8 | – | 5.8µM | 2.91µM | ?
Cc1ccc(OC(=O)N(C)C[C@H]2OCc3cnnn3CCCC(=O)N([C@@H](C)CO)C[C@H]2C)cc1 | · | – | · | ? | – | ·
COC(=O)C1=C(c2ccccc2)C[C@@H]2CC[C@H]1N2C(=O)NCCO | · | – | · | – | – | ·
COc1ccc(/C=C/C=C2C(=O)NC(=S)NC2=O)cc1 | · | ? | · | 3.26µM | 3.26µM | ·
CN1CCN(C(=O)COc2ccc(S(=O)(=O)NC3CCCCC3)cc2Cl)CC1 | – | – | – | – | – | –
O=C1NC(=S)N(c2ccc(F)cc2)C(=O)/C1=C/c1ccccc1O | – | – | – | – | ? | ?
Cc1nc(Cl)sc1C(=O)Nc1ccc2ccccc2c1 | – | – | – | – | – | ?
O=C1Nc2ccc(Cl)cc2C(c2ccccc2Cl)=NC1O (stereo unspecified) | – | · | – | – | ? | ·
CCCCCCn1c(N)c(C(=O)NCCN2CCOCC2)c2nc3ccccc3nc21 | ? | -73.2 | ? | ? | 20.6µM | ?
CCN(CC)c1ccc(/C=C2/C(=O)NC(=O)N(Cc3ccco3)C2=O)cc1 | – | -64.3 | – | – | – | ?
CCOC(=O)[C@]12Cc3cc(C)ccc3[C@H]1N(Cc1ccccc1)C(=O)c1cc(F)c(F)cc12 | · | · | · | 14.6µM | 20.6µM | ·
Cc1nn(Cc2ccc(Cl)cc2Cl)c(Cl)c1C(=O)O | – | – | – | – | – | –
C[C@@H]1CCC2[C@@H](C)C(=O)O[C@@H]3OC4(C)CCC1[C@@]23OO4 (stereo partly specified) | · | – | · | 8.2µM | 4.1µM | ?
CC(N)[C@@H](O)c1ccccc1 (stereo partly specified) | – | · | – | – | – | ·
COc1ccc(CNC(=O)C2CCN(C(=O)c3cnn(-c4ccccc4)c3-n3cccc3)CC2)cc1 | · | · | · | 6.51µM | 16.4µM | ·
N#CC(C#N)=NNc1ccc([N+](=O)[O-])cc1 | ? | -90.6 | ? | 23.1µM | 20.6µM | –
